The list is not random: actives were taken first. Their share in the collection is about 1.6%.
KCNQ2 block = rat KCNQ2 potassium channel inhibitors, primary screen, cell-based, CHO-K1, FluxOR thallium flux, B-score | Potassium voltage-gated channel subfamily KQT member 2 (Rattus norvegicus), O88943 | 20 min; hits give low values | B-score at 10 µM | 310,000 tested, 1.1% active;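 active = fluorescence ratio B-score at most minus 3 library SDs, with starting brightness B-score within 2 library SDs, cut at about -5.5 in these data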
Target sequence (O88943 whole entry, looked up): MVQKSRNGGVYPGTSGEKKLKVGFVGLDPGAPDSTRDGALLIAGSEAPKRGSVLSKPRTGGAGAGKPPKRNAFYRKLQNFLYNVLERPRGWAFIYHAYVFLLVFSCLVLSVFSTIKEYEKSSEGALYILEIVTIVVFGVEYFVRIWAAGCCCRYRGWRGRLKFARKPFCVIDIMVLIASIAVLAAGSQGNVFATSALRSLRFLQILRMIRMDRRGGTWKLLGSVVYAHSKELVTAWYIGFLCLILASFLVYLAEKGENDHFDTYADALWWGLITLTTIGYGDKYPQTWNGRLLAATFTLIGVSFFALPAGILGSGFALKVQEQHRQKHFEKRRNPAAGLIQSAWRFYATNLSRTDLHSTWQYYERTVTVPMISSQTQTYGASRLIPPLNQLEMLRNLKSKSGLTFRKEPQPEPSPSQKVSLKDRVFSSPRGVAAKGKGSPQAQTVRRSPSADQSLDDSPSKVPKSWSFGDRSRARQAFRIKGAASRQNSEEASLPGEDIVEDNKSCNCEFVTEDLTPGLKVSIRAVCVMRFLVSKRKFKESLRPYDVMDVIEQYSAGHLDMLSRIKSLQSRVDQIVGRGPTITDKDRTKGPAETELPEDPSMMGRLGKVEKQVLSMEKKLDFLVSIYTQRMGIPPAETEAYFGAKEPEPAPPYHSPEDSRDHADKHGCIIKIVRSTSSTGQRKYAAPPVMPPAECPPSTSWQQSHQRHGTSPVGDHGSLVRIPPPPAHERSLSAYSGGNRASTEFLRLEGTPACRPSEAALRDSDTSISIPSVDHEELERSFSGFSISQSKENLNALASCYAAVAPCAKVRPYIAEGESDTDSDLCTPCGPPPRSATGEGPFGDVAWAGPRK
KCNQ2 enhance = potentiators of rat KCNQ2 potassium channel; AID 2239, 2010; 310,000 tested, 0.54% active; Potassium voltage-gated channel subfamily KQT member 2 (Rattus norvegicus), O88943; CHO-K1 KCNQ2, FluxOR thallium flux fluorescence; hits give high values; B-score at 10 µM;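 active = fluorescence ratio B-score at least 3 SD of library B-scores, with initial fluorescence B-score within 3 of them, cut at about 5.3 in these data; same plate scores as AID 2156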;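 note: B-score of peak minus minimum over baseline fluorescence ratio after K+ and Tl+ stimulus; positive B-score means potentiation of KCNQ2 with more thallium influx and brighter signal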
KCNQ2 inh conf = rat KCNQ2 potassium channel inhibitors, confirmation, cell-based, thallium flux. shares compounds with KCNQ2 block. KCNQ2-expressing cells, inhibition; hits give low values. activity change, negative = inhibition, % at 10 µM. 1,000 tested, 57% active
KCNQ1 spec = human KCNQ1 channel inhibition, counter-screen for KCNQ2 inhibitor project, cell-based, FluxOR thallium flux. shares compounds with KCNQ2 block. KCNQ1-expressing cells, FluxOR thallium flux fluorescence; hits give low values. activity change, negative = inhibition, % at 10 µM. 1,000 tested, 15% active. AID 493026, 2011;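 active = activity change at least 3 SD of negative controls below their mean in both duplicate wells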;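 note: CHO cells stably transfected with KCNQ1 and depolarized by potassium stimulus; peak minus minimum fluorescence over baseline after thallium addition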
CHO parental ctr = thallium flux change in parental CHO cells, counter-screen for KCNQ2 inhibitor project | activity change, % at 10 µM | 1,000 tested, 14% active | shares compounds with KCNQ2 block | hits give low values | AID 493029, 2011
KCNQ2 inh confirm = rat KCNQ2 channel inhibitors, confirmation, cell-based, automated patch clamp, single concentration | shares compounds with KCNQ2 block | KCNQ2-expressing cells, automated patch clamp current | calls only at 10 µM | 550 tested, 49% active
Hits are given with their value; n = inactive; x = not tested or not shown; + = active, no number. Unless noted, the rule behind the calls is not given here.

SMILES | KCNQ2 block | KCNQ2 enhance | KCNQ2 inh conf | KCNQ1 spec | CHO parental ctr | others
O=C(O)c1cc(-c2cccs2)nn1-c1ccccc1 | n | x | x | x | x
COc1ccc(C(=O)NC(C)CCCC(C)(C)O)cc1OC1CCN(C(C)=O)CC1 (configuration not stated) | n | x | x | x | x
Cc1cc(-n2c(C)cc(C(=O)CSc3ccc4c(c3)OCCO4)c2C)no1 | -6.9 | n | -14% | n | n | KCNQ2 inh confirm=+
O=C(OCC(=O)N(Cc1ccccc1)Cc1ccccc1)c1ccccc1NCCO | -7.5 | n | -34% | n | n | KCNQ2 inh confirm=+
CNC(=O)CSc1nc2ccccc2c(=O)n1C1CCCCC1 | n | x | x | x | x
CC(=O)NS(=O)(=O)c1ccc(NC(=O)c2ccc3c(c2)C(=O)N(CCC(C)C)C3=O)cc1 | n | n | x | x | x
COC(=O)C(NC(=O)c1ccccc1)(Nc1nc(C)cs1)C(F)(F)F (configuration not stated) | -8.5 | n | n | n | n
COc1ccc(-c2[nH]ncc2-c2cnn(-c3ccccc3)c2)c(O)c1 | -7.7 | n | n | n | n
O=C(COC(=O)CCSc1ccc(Cl)cc1)NCc1ccco1 | -8.1 | n | n | n | n
O=[N+]([O-])c1ccc(-c2csc(N3CCc4ccccc4C3)n2)cc1 | n | x | x | x | x
COc1c(/C=N/Nc2nc(N3CCCCC3)nc(N3CCCCC3)n2)cccc1[N+](=O)[O-] | n | x | x | x | x
CCN1CCN(S(=O)(=O)c2ccc(Cl)c(C(=O)Nc3cc(Cl)ccc3N3CCOCC3)c2)CC1 | -6.7 | n | n | n | n
Cn1nnc2c[n+](CC(=O)c3ccc4ccccc4c3)cc(Br)c21 | n | x | x | x | x
CC1(C)CCCN(C(=O)N2c3ccccc3Sc3ccccc32)C1 | -8.6 | n | n | n | n
O=C(OCC(=O)N1c2ccccc2Sc2ccccc21)C1CC(=O)N(Cc2ccco2)C1 (configuration not stated) | n | x | x | x | x
NS(=O)(=O)c1ccc(CCNC(c2ccccc2)c2ccccc2)cc1 | n | n | x | x | x
O=C(Nc1cccc(-c2csc(Nc3ccccc3)n2)c1)c1ccccc1 | -6.8 | n | n | n | n
CCn1c(SCC(=O)N2CCC(C)CC2)nc2c(c1=O)SCC2 | n | n | x | x | x
CSCCC(NC(=O)c1ccccc1Br)C(=O)N1CCCC(C(F)(F)F)C1 (configuration not stated) | -9.3 | n | -16% | n | n | KCNQ2 inh confirm=+
CCOC(=O)c1c(-c2cccs2)csc1NC(=O)CN(CC)CC | -9.9 | n | n | n | n
Cc1ccc2nc(SCC(=O)N3CCC(C)CC3)nc(=O)n2c1 | n | n | x | x | x
CCCCCCOC(=O)C(C#N)c1nc2ccccc2nc1N1CCN(C)CC1 (configuration not stated) | -5.68 | n | x | x | x
CC1CN(C(=S)Nc2ccccc2C(F)(F)F)CC(C)O1 (configuration not stated) | n | x | x | x | x
O=C1OC[C@H](Cc2ccc3c(c2)OCO3)/C1=C\c1ccc2c(c1)OCO2 | n | x | x | x | x
CC(C(=O)N1CCc2ccccc2C1)N1C(=O)c2ccccc2C1=O (configuration not stated) | n | n | x | x | x
SMILES | KCNQ2 block | KCNQ2 enhance | KCNQ2 inh conf | KCNQ1 spec | CHO parental ctr | others
COc1ccc(CNC(=O)C(c2ccco2)N(Cc2cccs2)C(=O)Cc2cccs2)cc1 (configuration not stated) | n | n | x | x | x
COc1ccc(/C=N/N=C/c2ccc(OC)c(OC)c2)cc1OC | n | n | x | x | x
Cc1ccccc1OCc1nnc(SCC(=O)O)n1-c1ccccc1 | n | n | x | x | x
O=C1CSC(=S)N1 | n | x | x | x | x
Cc1cc(Cl)ccc1OCC(=O)NC(=S)Nc1ccccc1N1CCOCC1 | n | x | x | x | x
O=C(Nc1nc(-c2ccccc2)cs1)C1CCCCN1S(=O)(=O)c1ccc(Cl)cc1 (configuration not stated) | -8.9 | n | n | n | n
COC(=S)N/C(=N\S(=O)(=O)c1ccc(Cl)cc1)c1ccccc1 | n | n | x | x | x
O=[N+]([O-])c1ccc(Sc2cccc[n+]2[O-])c2nonc12 | -15 | n | -64% | -57% | -60% | KCNQ2 inh confirm=n
COc1ccc(-c2n[nH]c(C)c2-c2cnn(-c3ccccc3)c2)c(O)c1 | -8 | n | n | n | n
O=C(Nc1c(C(=O)N2CCOCC2)cnn1-c1ccccc1)c1cccc(F)c1 | n | x | x | x | x
CC(C)(C)CN1CCC(Oc2cccc(C(=O)N3CCC[C@H]3CO)c2)CC1 | n | n | x | x | x
CC1(C)C(C=C(Cl)Cl)C1C(=O)N/N=C/c1ccccc1F (configuration not stated) | -9.9 | n | -28% | n | n | KCNQ2 inh confirm=+
CCCCCOc1ccc(C(=O)CCC(=O)Nc2ccc(NC(C)=O)cc2)cc1 | n | n | x | x | x
CC(C)OC(=O)c1c(-c2ccc(C(C)C)cc2)csc1NC(=O)C1CCCO1 (configuration not stated) | -7.2 | n | -32% | n | n | KCNQ2 inh confirm=n
Cc1cccc(C(=O)NCC(=O)OC(C)C(=O)Nc2ccc(Cl)cn2)c1 (configuration not stated) | n | x | x | x | x
O=C(COC(=O)Cn1cnc2ccccc2c1=O)Nc1cc(Cl)ccc1[N+](=O)[O-] | n | x | x | x | x
CC1CCC(C(C)C)C(OC(=O)COC(=O)c2ccc(N)cc2)C1 (configuration not stated) | n | x | x | x | x
Cc1ccc(-c2cc(C(F)F)n3ncc(C(=O)N4CCc5ccccc5C4)c3n2)cc1 | n | x | x | x | x
CCc1ccccc1NC(=O)/C(=C/c1ccco1)c1ccccc1 | -7.7 | n | -29% | n | n | KCNQ2 inh confirm=+
COc1cc(NC(=O)C(c2ccccc2)c2ccccc2)c(C(=O)O)cc1OC | n | n | x | x | x
CC(C)CCNC(=O)NC(=O)COC(=O)C1CCN(S(=O)(=O)c2ccccc2F)CC1 | n | x | x | x | x
COc1ccc(CCNC(=O)c2ccc3c(c2)N(Cc2ccc(F)cc2)CCS3)c(OC)c1 | -8.1 | n | n | n | n
Nc1ccc(C(=O)Nc2ccccc2C(=O)O)cc1 | n | n | x | x | x
Cc1ccc(-n2nnnc2SCC(=O)c2cc(C)n(-c3cc(C)on3)c2C)c(C)c1 | -7.5 | n | n | n | n
O=C(COc1ccccc1[N+](=O)[O-])N(Cc1cccc(Br)c1)C1CCS(=O)(=O)C1 (configuration not stated) | n | x | x | x | x
SMILES | KCNQ2 block | KCNQ2 enhance | KCNQ2 inh conf | KCNQ1 spec | CHO parental ctr | others
COc1cccc(OC)c1OCc1cc(C2C3CCCC=C3C(C#N)=C(N)C2(C#N)C#N)c(C)cc1C (configuration not stated) | -11 | n | n | n | n
CSc1sccc1/C=C(/C#N)C(=O)c1ccco1 | n | x | x | x | x
CCC(C)(NC(=O)c1ccc2c(c1)OCO2)C(=O)NC1CCCCC1 (configuration not stated) | n | n | x | x | x
CC(C)Cn1c(N)c(C(=O)COC(=O)c2ccc([N+](=O)[O-])o2)c(=O)n(C)c1=O | n | x | x | x | x
CC1CCc2c(cnc3ncnn23)C1 (configuration not stated) | n | x | x | x | x
COc1cc(N2N=C(c3ccccc3)CC2c2ccccc2)c(C=O)cc1C=O (configuration not stated) | n | x | x | x | x

Compound activity: PubChem, Johns Hopkins Ion Channel Center
